Where “and” joins values, the source holds several entries; their conditions need not be identical. Identical values can stand only once. About 830 (0.38%) of roughly 220,000 compounds were called active.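 Rule for the calls: active = activation, scaled between plate controls, above about 75% (limit read from the data); inactive = activation under that limit.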 Many of the other results were omitted from the sample, so actives are more common in it than they were.
assay: rescue of L929 cells from zVAD death – primary screen (AID 1377); settings: L929 zVAD necroptosis rescue, ATP luminescence, 24 h, at 10 µM, stronger effect = higher value; with zVAD 60 µM unless noted;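 note: 0% = zVAD with DMSO and 100% = DMSO alone without zVAD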

Row | Structure (SMILES) | viability rescue
1 | CNC(=S)N/N=C/c1cn(Cc2ccc(C)cc2)c2ccccc12 | 0.34% (inactive)
2 | O=C1NC(c2ccccc2)=NC1(Nc1ccccn1)C(F)(F)F (centres undefined) | 1.82% (inactive)
3 | COc1ccc2nc(NC(=O)c3ccc(Br)s3)sc2c1 | 0.35% (inactive)
4 | NS(=O)(=O)c1cccnc1Nc1cccc(Cl)c1 | -0.92% (inactive)
5 | COc1ccc(Cl)cc1NC(=O)COC(=O)C(CC(C)C)N1C(=O)C2CC=CCC2C1=O (centres undefined) | 0.49% [with zVAD 20 µM] (inactive)
6 | O=C(Nc1cccnc1)c1cc([N+](=O)[O-])ccc1Cl | 13.3% (inactive)
7 | COc1ccc(C2CC(c3cccs3)Nc3nnnn32)cc1 (centres undefined) | 2.51% (inactive)
8 | Cc1csc(NC(=O)NC2(C(F)(F)F)Oc3ccccc3O2)n1 | 78.5% [with zVAD 20 µM] (active)
9 | COc1ccc2nc(NC(=O)NC3CCCCC3)sc2c1 | 85.7% (active)
10 | COc1ccc(-c2cc(C(=O)NC(Cc3c[nH]c4ccccc34)C(=O)O)c(C)o2)cc1OC (centres undefined) | 1.33% (inactive)
11 | Cc1cccc(-n2nc3c(c2NC(=O)c2ccc(Br)o2)CSC3)c1C | 0.18% [with zVAD 20 µM] (inactive)
12 | O=C(c1ccc(F)cc1)C1CCN(Cc2cn[nH]c2-c2ccccc2)CC1 | 0.29% (inactive)
13 | CCn1c(CN2C(=O)CSc3ccccc32)n[nH]c1=S | 0.15% (inactive)
14 | Cc1nccn1CC(=O)N/N=C/c1ccc(O)c(O)c1 | 0.09% [with zVAD 20 µM] (inactive)
15 | Cc1ccc(C(=O)Cn2cccn2)cc1 | 1.57% (inactive)
16 | COCCNC(=O)c1ccccc1NS(=O)(=O)c1ccc(C)c([N+](=O)[O-])c1 | 0.95% (inactive)
17 | CCCCN1C(=O)CC(N2CCOCC2)C1=O (centres undefined) | -0.32% (inactive)
18 | Cc1ccc(Nc2nnc(SCc3ccccc3)s2)cc1 | 1.32% [with zVAD 20 µM] (inactive)
19 | C/C(Cc1ccccc1)=N\NC(=O)CNC(=O)c1ccc2c(c1)OCCO2 | 0.03% (inactive)
20 | CC1=NNC(=O)C1CC(=O)N/N=C/c1ccncc1 (centres undefined) | -0.36% (inactive)
21 | Cc1cccc(CSc2nc3c(c(=O)n2C)SCC3)c1 | -0.37% (inactive)
22 | O=C(O)CCn1c(O)c(C=C2N=c3ccccc3=N2)sc1=S | -0.21% (inactive)
23 | O=C(COc1ccc(Cl)cc1)NCCC1=CCCCC1 | 0.15% [with zVAD 20 µM] (inactive)
24 | CC(C)n1cnc2c(Nc3cccc(Cl)c3)nc(N(CCO)CCCO)nc21 | 20.9% (inactive)

Row | Structure (SMILES) | viability rescue
25 | OCCCNc1nccc(-c2cc(Nc3cccc(Cl)c3)ncn2)n1 | 103% (active)
26 | Cc1cc(C(=O)NNS(=O)(=O)c2ccccc2C(F)(F)F)nn1C(C)(C)C | 0.49% (inactive)
27 | COc1ccccc1N=Cc1c(O)c2ccccc2oc1=O | -0.1% (inactive)
28 | Cc1cc(C)cc(NS(=O)(=O)c2ccc(F)cc2)c1 | 0.04% (inactive)
29 | O=C(CC1SCCNC1=O)Nc1ccc(Cl)cc1 (centres undefined) | 2.38% (inactive)
30 | CCOC(=O)N1CCN(C(=O)CSc2ccc(Cl)cc2)CC1 | -0.42% [with zVAD 20 µM] (inactive)
31 | COc1cc(OC)c(OC)cc1/C=N/Nc1ncnc2c1[nH]c1ccc(C)cc12 | 78.9% (active)
32 | COc1ccc(/C(N)=N/OC(=O)Cc2ccccc2)cc1 | 0.52% (inactive)
33 | Cc1cc(NC(=O)Nc2ccc(Cl)cc2)n(-c2ccccc2)n1 | 22.9% (inactive)
34 | CC(C)NC(=O)NC(=O)COC(=O)c1ccc(NC(=O)CC#N)cc1 | 78.9% (active)
35 | Cc1cc(C)nc(NNC2=CC(=O)CC(C)(C)C2)n1 | 0.66% (inactive)
36 | Cn1c(C(=O)NCCCN2CCN(c3cccc(Cl)c3)CC2)cc2c(=O)n(C)c3ccccc3c21 | 4.61% (inactive)
37 | CC[C@H]1CN2CCc3cc(OC)c(OC)cc3[C@@H]2C[C@@H]1C[C@H]1NCCc2cc(OC)c(OC)cc21 | 79.5% (active)
38 | COc1ccc(N2C(=O)C3C(C2=O)C(C(=O)c2ccccc2)N2CCCC32)cc1 (centres undefined) | -0.53% (inactive)
39 | COc1cc(N=Cc2c(O)[nH]c3ccccc23)cc(OC)c1OC | 78.4% [with zVAD 20 µM] (active)
40 | NC(=O)C1(N2CCCCC2)CCN(C2CC(=O)N(Cc3ccc(N4CCCC4=O)cc3)C2=O)CC1 (centres undefined) | 0.13% (inactive)
41 | CC(C)NC(=S)NN=C1CCCCCCCCCCC1 | 0.38% (inactive)
42 | Cc1nn(C)cc1CNC(=O)Nc1ccc(Cl)cc1 | 0.19% (inactive)
43 | COc1ccc(CN2C(=O)C(C)S/C2=N/N=C/c2ccco2)cc1 (centres undefined) | 0.28% (inactive)
44 | Cc1ccc(NC(=O)c2ccc(Oc3ncccn3)cc2)cc1 | 3.02% (inactive)
45 | Fc1ccc2c(c1)C(c1cccnc1)=NNC(c1cccs1)=N2 | 0.66% (inactive)
46 | CC(=O)Nc1ccc(NC(=S)NC(=O)/C=C/c2ccccc2)cc1 | 80.5% (active)
47 | CC(NC(=S)NC1CCCCC1)C(c1ccccc1)N1CCOCC1 (centres undefined) | -0.76% (inactive)
48 | Cc1nc(-c2ccccc2)sc1C(=O)/C=C/c1ccccc1 | 0.15% [with zVAD 20 µM] (inactive)

Row | Structure (SMILES) | viability rescue
49 | CN=c1scc(-c2cc(OC)ccc2OC)n1/N=C/c1c(C)[nH]c2ccccc12 | 3.26% [with zVAD 20 µM] (inactive)
50 | CCC1CCCCN1CCCNC(=O)c1cc2c(Cl)nc3ccccc3c2s1 (centres undefined) | 18% (inactive)
51 | Cc1ccc(Nc2ccccc2N)cc1 | 75.5% (active)
52 | CC(=O)Nc1ccc(S(=O)(=O)NCC(=O)OCc2cc(=O)oc3ccc4ccccc4c23)cc1 | 0.62% (inactive)
53 | Cc1ccc(NC(=O)NC2CCCCC2)cc1S(=O)(=O)N1CCOCC1 | 75.4% (active)
54 | Cc1cccc(NC(=O)Nc2ccc3c(c2)OCO3)n1 | 75.5% (active)
55 | CC(=O)Nc1cccc(C(=O)Nc2nc(C)cs2)c1 | -1.49% (inactive)
56 | CCC(=O)c1ccc(OCC(=O)Nc2ccc3nc(C)sc3c2)cc1 | 0.76% (inactive)
57 | Cc1ccc(NC(=S)NC(=O)/C=C/c2ccc(Cl)cc2)cc1 | 0.00667% (inactive)
58 | Cc1[nH]c2ccccc2c1SCC(=O)Nc1nccs1 | 1% (inactive)
59 | CCC(C)Sc1nnc(-c2c[nH]c3ccccc23)n1CCOC (centres undefined) | 2.86% [with zVAD 20 µM] (inactive)
60 | COc1cc2c(C(=O)N3CCN(C)CC3)c(CSc3ccccc3)n(C)c2cc1Br | -0.59% (inactive)
61 | CCn1c(SCC(=O)Nc2nc3ccc(OC)cc3s2)nnc1-c1ccoc1C | 88.1% [with zVAD 20 µM] (active)
62 | NC(=O)C[n+]1cccc(C(N)=O)c1 | 1.24% (inactive)
63 | O=C(Nc1cccc(-c2nc3ccccc3[nH]2)c1)c1ccc(C(=O)Nc2cccc(-c3nc4ccccc4[nH]3)c2)cc1 | 0.11% (inactive)
64 | O=C(COc1cccc(-n2cnnn2)c1)NCCC1=CCCCC1 | 78.2% [with zVAD 20 µM] (active)
65 | CCOC(=O)c1cc(Sc2ccccc2N)cc(C(=O)OCC)n1 | 0.51% (inactive)
66 | CC1CC(C)(C)n2c(O)c(N=NC(N)=S)c3cccc1c32 (centres undefined) | -0.69% (inactive)
67 | Cc1ccc(S(=O)(=O)N(C)CC(=O)OCC(=O)Nc2ccccc2)cc1 | 0.76% (inactive)
68 | CCN(CC)S(=O)(=O)c1ccc(NC(=O)c2cccnc2Cl)c(NC(=O)c2cccnc2Cl)c1 | 82.2% (active)
69 | CCN(CC)S(=O)(=O)c1ccc(Cl)c(NC(=O)c2ccncc2)c1 | 0.44% (inactive)
70 | CCCCC(CCC(=O)Nc1ccc(C(=O)OCC)cc1)C(=O)O (centres undefined) | 0.34% [with zVAD 20 µM] (inactive)
71 | NC(=O)COC(=O)/C=C/c1ccc2ccccc2n1 | 10.8% (inactive)
72 | CCN(CC)CCNS(=O)(=O)c1ccc(/C=C/C(=O)O)cc1 | 1.05% (inactive)

Row | Structure (SMILES) | viability rescue
73 | COc1ccc(-n2cnc3cc(NCc4ccco4)ccc32)cc1 | 79.9% (active)
74 | CC(C)(C)NC(=O)C(=O)NCc1ccncc1 | 0.53% (inactive)
75 | Cc1nn(C)c(Oc2ccccc2)c1CCNS(=O)(=O)c1ccc(F)cc1 | 0.02% [with zVAD 20 µM] (inactive)
76 | Cc1ccc(C)c(NC(=O)C2Cc3ccccc3CN2C(=O)OCc2ccccc2)c1 (centres undefined) | 0.1% [with zVAD 20 µM] (inactive)
77 | COC(=O)C1=C(C)N(C(C)c2ccccc2)C(=O)/C1=C\c1ccco1 (centres undefined) | 10.9% (inactive)
78 | NC(=O)c1ccc(NC(=O)COC(=O)c2ccc([N+](=O)[O-])cc2)cc1 | 1.41% (inactive)
79 | O=C(Nc1ccccc1)Nc1ccc(C(F)(F)F)cn1 | 16.8% (inactive)
80 | CCOC(=O)C1(Cc2ccc(Cl)cc2)CCN(C(=O)C2=NNC(=O)CC2)CC1 | -0.11% (inactive)
81 | O=C(c1ccncc1)c1ccc([N+](=O)[O-])cc1 | 1.69% (inactive)
82 | COc1c(N2CCN(C(=S)Nc3ccccc3F)C(C)C2)c(F)cc2c(=O)c(C(=O)O)cn(C3CC3)c12 (centres undefined) | -0.64% (inactive)
83 | CN(C)S(=O)(=O)c1ccc(NC(=O)COC(=O)Cn2[nH]c(=O)c3ccccc3c2=O)cc1 | 0.01% (inactive)
84 | Cc1csc(NC(=O)Nc2ccccc2[N+](=O)[O-])n1 | 0.75% (inactive)
85 | Cc1ccc(NC(=O)Cn2cccc2C2=NC(c3ccccc3)CO2)c(C)c1 (centres undefined) | -0.00089% (inactive)
86 | Cc1ccc(CNC(=O)c2cccnc2Cl)cc1 | 0.12% (inactive)
87 | Cc1ccc2cc(/C=N/Nc3ccc(C(=O)O)cc3)c(Cl)nc2c1 | 1.59% (inactive)
88 | COc1ccc(Br)c2c1C(=O)CC2 | 1.09% (inactive)
89 | CN(C(=O)CCn1c(=S)oc2ccccc21)C1CCCCC1 | 0.16% (inactive)
90 | CC(=O)c1cc(C#N)c(SCC(=O)Nc2nccs2)nc1C | 82.9% (active)
91 | O=C(N/N=C/c1cccc([N+](=O)[O-])c1)c1ccncc1 | -0.83% (inactive)
92 | Cc1ccc(NC(=O)NC(=O)N(C2CCCCC2)S(=O)(=O)c2ccccc2)cc1 | 2.56% (inactive)
93 | CCc1cc2c(=O)c(-c3nc4ccccc4n3C)c(CCCC(=O)O)oc2cc1OC(=O)C(C)(C)C | 3.54% (inactive)
94 | C=CCn1c(P(C)(=O)O)nc2ccccc21 | 0.44% (inactive) and 0.28% (inactive)

Reference: PubChem BioAssay AID1377 (University of Pittsburgh Molecular Library Screening Center, 2008)
